Inconclusive results are not listed. A number with no mark means an inactive call. Calls of active or inactive are those of the source. Unless noted, calls come from the whole dose curve. Square brackets hold non-standard residues; d marks the D form. Peptide text beside a SMILES is read from it. ξ: configuration not given here. d(hArg(Et2)) = CCN=C(NCC)NCCCC[C@@H](N)C(=O)O; hArg(Et2) = CCN=C(NCC)NCCCC[C@H](N)C(=O)O; Phe(4-Cl) = N[C@@H](Cc1ccc(Cl)cc1)C(=O)O; ξ2Nal = NC(Cc1ccc2ccccc2c1)C(=O)O; 3Pal = N[C@@H](Cc1cccnc1)C(=O)O; ξP = O=C(O)C1CCCN1
Tested on: not listed separately
Test: Primary qHTS for Vero E6 cytotoxicity: counterscreen for inhibitors of SARS-S pseudo-typed particle cell entry (AID 1479150)
Conditions: cell viability; series mostly up to 57.1 µM; activity change, negative = cytotoxicity: at the top concentration
% is set by controls: 0 for no effect and ±100 for the full control effect.

Structure (SMILES) | activity change, negative = cytotoxicity | outcome
NCCNc1ccc(NCCN)c2c1C(=O)c1ccncc1C2=O | -5.01% | –
CC1(C)S[C@@H]2[C@H](NC(=O)[C@H](N)c3ccccc3)C(=O)N2[C@H]1C(=O)OCOC(=O)[C@@H]1N2C(=O)C[C@H]2S(=O)(=O)C1(C)C | – | inactive
Cc1cc(Nc2ccccc2C(=O)O)ccc1Cl | – | inactive
CO/N=C(\C(=O)N[C@@H]1C(=O)N2C(C(=O)O)=C(CSc3nnnn3C)CS[C@H]12)c1csc(N)n1 | 1.67% | –
ClCC1CO1 (configuration not stated) (tested in a mixture with another compound) | – | inactive
CNC(C)[C@@H](O)c1ccc(O)cc1 (some centres not stated) | – | inactive
CCCCCCCCCCCCCCCCCCCCCC(=O)Nc1ccn([C@@H]2O[C@H](CO)[C@@H](O)[C@@H]2O)c(=O)n1 | – | inactive [at 26.4 µM]
CC(C)(C)c1ccc2c(S(=O)(=O)O)c(C(C)(C)C)ccc2c1 | – | inactive
C[N+](C)(C)C1CCC(CC2CCC([N+](C)(C)C)CC2)CC1 (configuration not stated) | – | inactive
CCOC(=O)C=C(C)C=CC[C@@H](C)CCCC(C)C | – | inactive
CCNC(=NCCCC[C@H](NC(=O)[C@H](CC(C)C)NC(=O)[C@@H](CCCCN=C(NCC)NCC)NC(=O)[C@@H](Cc1ccc(O)cc1)NC(=O)[C@@H](CO)NC(=O)[C@H](Cc1cccnc1)NC(=O)[C@H](Cc1ccc(Cl)cc1)NC(=O)C(Cc1ccc2ccccc2c1)NC(C)=O)C(=O)N1CCCC1C(=O)N[C@H](C)C(N)=O)NCC (some centres not stated) (Ac-[ξ2Nal][Phe(4-Cl)][3Pal][dS][dY][d(hArg(Et2))]L[hArg(Et2)][ξP][dA]-NH2) | -23.2% | –
C[C@@H]1CCC[C@H](C)N1NC(=O)c1ccc(Cl)c(S(N)(=O)=O)c1 | -24.7% | –
CC1(C)[C@H](C=C(Cl)Cl)[C@@H]1C(=O)OCc1c(F)c(F)cc(F)c1F | 3.11% | –
O1[As]2O[As]1O2 | – | inactive
CCCc1ccc(C(=O)O)cc1 | – | inactive
C[C@]12C[C@@H]3S[C@H]3C[C@@H]1CC[C@H]1[C@H]3CC[C@@H](O)[C@@]3(C)CC[C@@H]12 | – | inactive
CC(C)(C)NC(=O)[C@@H]1C[C@@H]2CCCC[C@H]2CN1C[C@@H](O)[C@H](Cc1ccccc1)NC(=O)[C@H](CC(N)=O)NC(=O)c1ccc2ccccc2n1 | 4.61% | –
CO[C@@H]1[C@H](C)OC(O[C@H]2CC(Oc3cc4cc5c(c(O)c4c(O)c3C)C(=O)[C@@H](OC3C[C@@H](OC4C[C@H](OC6C[C@](C)(O)[C@@H](OC(C)=O)[C@H](C)O6)[C@@H](O)[C@H](C)O4)[C@H](O)[C@@H](C)O3)[C@H]([C@@H](OC)C(=O)[C@@H](O)[C@H](C)O)C5)O[C@@H](C)[C@H]2OC(C)=O)C[C@@H]1O (some centres not stated) | -40.7% | –
CC[C@H]1OC(=O)C[C@@H](O)[C@H](C)[C@@H](OC2OC(C)C(O)C(N(C)C)C2O)[C@@H](CCN2CCCCC2)C[C@@H](C)C(=O)/C=C/C(C)=C/[C@@H]1CN1CCCCC1 (some centres not stated) | -1.3% | –
CCOC(=O)[C@H](C)C[C@@H](Cc1ccc(-c2ccccc2)cc1)NC(=O)CCC(=O)O | -15.4% | –
O=S(O)CNc1ccc(S(=O)(=O)c2ccc(NCS(=O)O)cc2)cc1 | – | inactive
CCCCC(CC)CCC(CC(C)C)OS(=O)(=O)O (configuration not stated) | – | inactive
CCOC(=O)[C@H](CS)NCCN[C@@H](CS)C(=O)OCC | -0.546% | –
O=c1[nH]cnc2c([C@@H]3N[C@H](CO)[C@@H](O)[C@H]3O)c[nH]c12 | -9.68% | –
CO[C@H]1O[C@@H]2O[C@@]3(C)CC[C@H]4[C@H](C)CC[C@@H]([C@@H]1C)[C@@]24OO3 | 2.17% | –
COC(=O)N[C@H](C(=O)N1CCC[C@H]1c1ncc(-c2ccc3c(c2)O[C@@H](c2ccccc2)n2c-3cc3cc(-c4cnc([C@@H]5CCCN5C(=O)[C@@H](NC(=O)OC)C(C)C)[nH]4)ccc32)[nH]1)C(C)C | -12.8% | –
C=C1/C(=C/C=C2\CCC[C@]3(C)[C@@H]([C@H](C)CCCC(C)(C)O)CC[C@@H]23)C[C@@H](O)[C@@H](OCCCO)[C@@H]1O | 3.62% | –

Molecular target: Cytochrome P450 2D6 (Homo sapiens) (UniProt P10635)
Sequence (P10635 whole entry, looked up): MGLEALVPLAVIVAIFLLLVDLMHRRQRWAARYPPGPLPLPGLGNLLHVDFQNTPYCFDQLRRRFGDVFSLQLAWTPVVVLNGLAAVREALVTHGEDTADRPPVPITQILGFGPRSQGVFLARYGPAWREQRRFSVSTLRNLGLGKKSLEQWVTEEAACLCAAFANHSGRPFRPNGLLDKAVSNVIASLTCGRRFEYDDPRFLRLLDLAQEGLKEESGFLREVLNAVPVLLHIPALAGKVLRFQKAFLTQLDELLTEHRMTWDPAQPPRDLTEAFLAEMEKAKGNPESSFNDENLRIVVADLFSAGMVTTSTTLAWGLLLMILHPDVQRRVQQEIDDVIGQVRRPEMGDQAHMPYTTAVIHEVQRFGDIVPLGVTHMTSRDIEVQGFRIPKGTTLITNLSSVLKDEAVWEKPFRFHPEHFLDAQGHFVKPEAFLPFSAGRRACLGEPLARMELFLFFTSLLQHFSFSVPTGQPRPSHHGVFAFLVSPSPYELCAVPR
Test: Cytochrome P450 family 2 subfamily D member 6 (CYP2D6) small molecule antagonists: luciferase biochemical (cell-free) qHTS assay (AID 1645840; active = well fitted curve in the direction sought with a large enough effect in the repeat runs; an effect the other way counts as inactive or inconclusive; note: nearly all actives have a fitted effect of over 55% in size; note: potency is the fitted concentration of half-maximal effect)
Conditions: P450-Glo CYP2D6 enzyme, luciferin luminescence, 1 h; series mostly up to 57.4 µM; activity change, negative = inhibition: at the top concentration
In short: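 P450-Glo CYP2D6 system: proluciferin substrate converted by enzyme to luciferin, read by luminescence proportional to activity. Enzyme-substrate mix with compound 10 min at room temperature, then NADPH regeneration 1 h before detection reagent.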

Structure (SMILES) | Potency | activity change, negative = inhibition
CC(Cc1ccc2c(c1)OCO2)NCC(O)c1ccc(O)c(O)c1 (configuration not stated) | 0.674 µM (active) | –
CNC(C)[C@@H](O)c1ccc(O)cc1 (some centres not stated) | – | 2.83%
CCOC(=O)C=C(C)C=CC[C@@H](C)CCCC(C)C | – | -5.94%
CC1(C)[C@H](C=C(Cl)Cl)[C@@H]1C(=O)OCc1c(F)c(F)cc(F)c1F | – | 0.767%
C[C@]12C[C@@H]3S[C@H]3C[C@@H]1CC[C@H]1[C@H]3CC[C@@H](O)[C@@]3(C)CC[C@@H]12 | – | -1.97%

Molecular target: Cytochrome P450 2C9 (Homo sapiens) (UniProt P11712)
Sequence (P11712 whole entry, looked up): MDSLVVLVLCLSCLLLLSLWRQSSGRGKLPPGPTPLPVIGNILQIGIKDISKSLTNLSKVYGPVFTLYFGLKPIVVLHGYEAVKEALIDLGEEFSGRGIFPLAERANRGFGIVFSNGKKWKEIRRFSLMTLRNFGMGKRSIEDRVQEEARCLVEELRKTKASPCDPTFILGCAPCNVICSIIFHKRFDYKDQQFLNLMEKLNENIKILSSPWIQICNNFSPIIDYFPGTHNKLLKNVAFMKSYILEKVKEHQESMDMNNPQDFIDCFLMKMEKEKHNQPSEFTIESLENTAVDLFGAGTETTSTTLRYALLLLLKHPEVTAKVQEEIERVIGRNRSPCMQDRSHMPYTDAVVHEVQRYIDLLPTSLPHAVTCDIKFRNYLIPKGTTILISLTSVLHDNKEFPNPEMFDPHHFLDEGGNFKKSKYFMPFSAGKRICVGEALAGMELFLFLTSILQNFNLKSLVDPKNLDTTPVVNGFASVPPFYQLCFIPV
Test: Cytochrome P450 family 2 subfamily C member 9 (CYP2C9) small molecule antagonists: luciferase biochemical (cell-free) qHTS assay (AID 1645842; active = well fitted curve in the direction sought with a large enough effect in the repeat runs; an effect the other way counts as inactive or inconclusive; note: nearly all actives have a fitted effect of over 55% in size; note: potency is the fitted concentration of half-maximal effect)
Conditions: P450-Glo CYP2C9 enzyme assay, luciferin luminescence; series mostly up to 57.4 µM; activity change, negative = inhibition: at the top concentration
In short: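 P450-Glo CYP2C9 system: proluciferin substrate with enzyme in mix containing 0.4% BSA, 10 min at room temperature, then NADPH regeneration solution added and incubated 1 h at 37C. Detection reagent stopped reaction; luminescence read after 20 min as RLU.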

Structure (SMILES) | Potency | activity change, negative = inhibition
CC(Cc1ccc2c(c1)OCO2)NCC(O)c1ccc(O)c(O)c1 (configuration not stated) | 15.1 µM (active) | –
CNC(C)[C@@H](O)c1ccc(O)cc1 (some centres not stated) | – | 4.75%
CCOC(=O)C=C(C)C=CC[C@@H](C)CCCC(C)C | 10.7 µM (active) | –
CC1(C)[C@H](C=C(Cl)Cl)[C@@H]1C(=O)OCc1c(F)c(F)cc(F)c1F | 12 µM (active) | –
C[C@]12C[C@@H]3S[C@H]3C[C@@H]1CC[C@H]1[C@H]3CC[C@@H](O)[C@@]3(C)CC[C@@H]12 | 0.107 µM (active) | –

Reference: PubChem BioAssay (NCATS)
